TGFb inhibitor: inhibitors of TGF-b signaling; HepG2 CAGA-GFP TGF-b/SMAD3 reporter, GFP fluorescence, 18 h; TGF-beta stimulated, 500 pg/mL final; hit rate 1.2% among 410,000; Potency, µM (doses to about 46.1 µM), for inactives: at the highest dose activity, negative = inhibition, most hits filed as inhibitors; AID 588855; further: on the % scale 0 is the no-effect control and ±100 the full control effect; nearly all actives have a fitted effect of over 65% in size
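Inhibition was scored as loss of TGF-beta-induced (500 pg/mL final, 18 hours, 37 degrees C) GFP in HEPG2 cells carrying a CAGA-GFP reporter, in DMEM with 1% FBS. Well GFP was summed per cell; Activity was normalised to unstimulated and stimulated DMSO wells, then concentration-response fitting.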
Gal4-VP16 FLuc: Gal4-VP16 reporter inhibition counter-screen; AID 2546; Drosophila S2 Gal4-VP16 UAS-luciferase, luminescence, 20 h; Potency, µM (top dose mostly 53.6 µM), without a hit: top-dose activity, negative = inhibition, hits mostly inhibitors; hit rate 3.5% among 310,000;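 further: Gal4-VP16 expression switched on by copper sulfate through the metallothionein promoter; on the % scale 0 is the no-effect control and ±100 the full control effect; nearly all actives have a fitted effect of over 50% in size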
ATXN2 expr inh: ATXN2 expression inhibition; AID 1745845; Potency, µM (highest dose often 57 µM), without a hit: top-dose activity change, negative = inhibition, usual class: inhibitors; HEK-293 ATXN2-luciferase reporter, luminescence, 24 h; hit rate 0.72% among 360,000; further: on the % scale 0 is the no-effect control and ±100 the full control effect; nearly all actives have a fitted effect of over 55% in size
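ATXN2-luciferase reporter cells (luciferase flanked by upstream and downstream ATXN2 gene portions) were treated 24 h at 37 °C with compounds at up to 57 uM. SteadyGlo luminescence gave expression; GF-AFC fluorescence gave viability.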
HepG2 tox: counter-screen for TGF-b inhibitors: cytotoxicity in HepG2 cells | hit rate 0.76% among 410,000 | AID 588856 | HepG2 CAGA-GFP viability, ATP luminescence, 18 h | Potency, µM (highest dose often 46.1 µM), for inactives: at the top dose activity change, negative = cytotoxicity, most hits filed as cytotoxic
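HepG2 CAGA-GFP cells (1000/well, DMEM with 1% FBS) received compound, then TGF-beta at 500 pg/mL final, and were incubated 18 hours at 37 degrees C. Viability was read by CellTiter-Glo luminescence. Media-only wells were set as complete cell-killing and DMSO as no toxicity.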
RORg inh: inhibitors of mouse ROR gamma transcriptional activity; P51450; hit rate 5.4% among 310,000; Drosophila S2 Gal4-RORgamma UAS-luciferase reporter, 20 h; Potency, µM (top dose mostly 53.6 µM), without a hit: at the top dose activity change, negative = inhibition, most hits filed as inhibitors; further: on the % scale 0 is the no-effect control and ±100 the full control effect; nearly all actives have a fitted effect of over 60% in size
Target sequence (P51450 whole entry, looked up, the tested form may be a part): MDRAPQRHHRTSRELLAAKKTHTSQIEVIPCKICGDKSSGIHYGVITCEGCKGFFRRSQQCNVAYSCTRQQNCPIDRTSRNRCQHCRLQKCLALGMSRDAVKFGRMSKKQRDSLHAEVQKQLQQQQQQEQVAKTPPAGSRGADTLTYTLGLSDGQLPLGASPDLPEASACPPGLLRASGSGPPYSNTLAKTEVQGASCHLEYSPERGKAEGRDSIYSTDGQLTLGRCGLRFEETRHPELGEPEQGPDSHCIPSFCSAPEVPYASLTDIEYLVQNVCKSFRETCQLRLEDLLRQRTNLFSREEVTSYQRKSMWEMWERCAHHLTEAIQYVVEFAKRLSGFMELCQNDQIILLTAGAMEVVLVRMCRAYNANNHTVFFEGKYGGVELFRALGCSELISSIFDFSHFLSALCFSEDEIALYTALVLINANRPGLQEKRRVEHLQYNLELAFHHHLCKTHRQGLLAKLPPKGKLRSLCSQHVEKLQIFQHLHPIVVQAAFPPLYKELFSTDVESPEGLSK
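A Gal4/UAS one-hybrid system in insect cells: metallothionein-promoter Gal4–ROR gamma fusion plus Photinus luciferase reporter. Copper sulfate 700 uM final, 20 hr ambient incubation, luminescent detection after 10 min with reagent.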
ATXN viability: cell viability loss in ATXN counter-screen. hit rate 0.49% among 400,000. Potency, µM (doses to about 56.7 µM), usual class: cytotoxic. S2 cells (HEK-293 line with an ATXN2-luciferase reporter) viability, CellTiter-Fluor protease fluorescence, 24 h; further: nearly all actives have a fitted effect of over 40% in size
Numbers without * were called inactive; i = inactive; ? = inconclusive; / = not tested or not shown; [ ] = another dose, or the depositor's remark. Sampled rows, rich in hits. Any-hit rate of the full collection: about 6.1%. The call rests on the fitted dose curve; in most records, active means well fitted curve in the direction sought with a large enough effect; inconclusive means small, poorly fitted or top-dose-only effect, or another doubt; inactive means no such curve, though single readings can be large; an effect the other way counts as inactive or inconclusive. Potency means the concentration at half of the fitted maximal effect.

SMILES	TGFb inhibitor	Gal4-VP16 FLuc	ATXN2 expr inh	HepG2 tox	RORg inh	ATXN viability
O=C(CSc1ncc2c(n1)-c1cc(Cl)ccc1N(Cc1ccccc1F)S2(=O)=O)Nc1cccc(C(F)(F)F)c1	-13%	/	7%	-29%	/	i
O=C(Nc1ccccn1)C(=O)Nc1ccccn1	3%	13µM*	/	-4%	10µM*	i
CCOc1cc(NC(=S)NCc2ccccc2)c(OCC)cc1NC(=O)C(C)C	-19%	?	-9%	-17%	?	i
Cc1nn(-c2ccccc2)c(OC(=O)c2ccccc2F)c1S(=O)(=O)c1ccccc1	-25%	/	-9%	3%	/	i
CCCc1cc(=O)[nH]c(SCC(=O)Nc2cc(S(=O)(=O)N3CCCCC3)ccc2C)n1	?	/	-3%	16µM*	/	i
CSc1cccc(NS(=O)(=O)c2ccc3[nH]cc(C(=O)N4CCCCCC4)c(=O)c3c2)c1	-29%	/	1%	-6%	/	?
COc1ccc(OC)c(NC(=S)NCc2ccco2)c1	-17%	/	1%	0%	/	i
COc1ccc(S(=O)(=O)N2c3ccccc3OCC2C(C)(C)C)cc1 (stereo not given)	16%	16µM*	2%	8%	-10%	i
CC(C)(C)c1ccc(C(=O)c2c[nH]c(C(=O)NCC3CCCO3)c2)cc1 (stereo not given)	15%	13µM*	36%	-6%	?	i
Cc1cccc(CN2CCC(CNC(=O)Cn3ncc4c([nH]c5ccc(C)cc54)c3=O)CC2)c1	6%	/	-2%	-5%	/	i
O=C(NC(=S)NCC1CCCO1)C(c1ccccc1)c1ccccc1 (stereo not given)	3%	6.3µM*	-7%	0%	7.1µM*	i
O=C1CC(c2ccc(Cl)cc2)CC(=O)N1	/	/	-1%	/	/	i
Cc1[nH]n(-c2ccccc2)c(=O)c1/C=N/Nc1nncc(-c2ccccc2)n1	?	0.0022µM*	2.8µM*	-5%	0.05µM*	i
O=C(C1=C[C@@H](C2CCCCC2)C[C@@H](OCc2ccc(CO)cc2)O1)N1CCN(Cc2ccccc2)CC1	?	13µM*	?	-13%	?	/
Cc1ccc(O)c(NC(=O)COCc2cc(-c3ccco3)on2)c1	?	/	/	-27%	/	/
COC(=O)C1=C(C(=O)OC)C(C(=O)OC)C(C(=O)OC)C(C(=O)OC)(C(=O)OC)C(C(=O)OC)=C1C(=O)OC (stereo not given)	-28%	/	?	-41%	/	34µM*
CCCCC#CC1C=CC(Oc2cc(OC)c(OC)c(OC)c2)C(CO)O1 (stereo not given)	/	-8%[10 µM]	/	/	18%[10 µM]	/
COc1ccc(-c2cn3cc(C)ccc3n2)cc1F	?	4µM*	?	16µM*	2µM*	i
COc1ccc(/C=C2\C=Cc3ccccc32)cc1OC	-17%	/	/	-17%	/	/
c1ccc(COc2ncnc3c2ncn3CCCN2CCN(Cc3cccc4ccccc34)CC2)cc1	?	/	22µM*	-116%	/	?
CC(C)SCc1cc(N2CCCC2)nc(-c2ccccc2)n1	-19%	-5%	-6%	-13%	13µM*	i
CCOC(=O)c1c(-c2ccccc2)csc1NC(=O)CCN1C(=O)c2ccccc2C1=O	-7%	-5%	3%	-4%	25%	i
Cc1sc(NC(=O)/C=C/c2ccc(C(C)C)cc2)c(C#N)c1C	-8%	-3%	-17%	-15%	-3%	i
CCC(=O)N1CCc2cc(Br)cc(S(=O)(=O)CCC(=O)Nc3ccc(Cl)cc3)c21	1%	/	-2%	4%	/	i
CC(=O)c1ccc(NC(=S)NC(=O)/C=C/c2ccco2)cc1	-30%	?	/	-10%	10%[1.91 µM]	i
SMILES	TGFb inhibitor	Gal4-VP16 FLuc	ATXN2 expr inh	HepG2 tox	RORg inh	ATXN viability
CC(CCc1ccccc1)NC(=S)NC1CCCCC1 (stereo not given)	-13%	16µM*	-17%	-10%	2.5µM*	i
O=C(Cn1cnc2ccccc21)Nc1ccc(SC(F)F)cc1	-24%	7.9µM*	-18%	0%	4µM*	i
O=C(CCl)N1c2ccccc2Sc2ccc3ccccc3c21	14µM*	/	/	11µM*	/	?
O=c1cc(C(Cl)(Cl)Cl)oc2c1ccc1ccccc12	-27%	5.6µM*	?	-50%	1.4µM*	/
COc1ccccc1-c1sc2ccccc2c1-c1ccc(O)cc1	11µM*	/	0%	-37%	/	i
CCCN(CCC)CC(O)Cn1cc(/C=C/C(=O)c2ccc(C)cc2)c2ccccc21 (stereo not given)	?	/	?	8.9µM*	/	?
CC1(Cc2ccc(C(F)(F)F)o2)C(=O)Nc2cc(-c3ccc(F)cc3F)ccc21 (stereo not given)	?	/	?	20µM*	/	?
Cc1cc(N2CCCCCC2)n2nc(C)c(-c3ccccc3)c2n1	-3%	-14%	-23%	-6%	?	i
C/C(=N\NC(=O)c1nnn(-c2nonc2N)c1CN1CCc2ccccc21)c1ccccc1O	?	4.5µM*	/	-84%	2.2µM*	?
FC(F)(F)c1ccc(Cl)c(NC(=S)N/N=C/c2ccccc2Cl)c1	-5%	?	/	-12%	2.2µM*	?
COc1ccc(OC)c(-c2cc(Cl)c3c(c2)CC(CNC(=O)C(C)N2CCOCC2)O3)c1 (stereo not given)	/	/	/	/	/	i
Cn1c(=N)n(CC(=O)O)c2ccccc21	?	-8%	6%	5%	1%	i
CC(C)CC(=O)NC(=S)NCCc1ccccc1	-6%	7.9µM*	2%	-20%	1.8µM*	i
O=C1C(=O)N(C2CCN(C(=O)c3cccc(Cl)c3)CC2)CCN1Cc1ccc(F)cc1	-23%	/	10%	-23%	/	i
COC(=O)c1ccccc1NC(=O)c1cc(-c2ccc(Cl)cc2)on1	-21%	/	10%	-1%	/	i
COc1ccc(CC(N)c2csc(NC(=O)Nc3ccccc3C(C)(C)C)n2)cc1 (stereo not given)	?	/	?	-99%	/	/
Cc1ccc(-c2ccnc(-n3ncc(C(=O)NC[C@@H]4CCCN5CCCC[C@H]45)c3C3CC3)n2)o1	/	/	/	/	/	i
O=C(NCC1(N2CCOCC2)CCCCC1)c1cnn(-c2nccc(-c3ccco3)n2)c1C1CC1	/	/	/	/	/	i
O=C(O)c1cccc(NC(=S)NC(NC(=O)c2cccc([N+](=O)[O-])c2)C(Cl)(Cl)Cl)c1 (stereo not given)	2%	-10%	/	34%	11%	i
CCOc1ccc(C2NC(=O)C(C#N)=C(S)N2c2ccc(OC)cc2)cc1OC (stereo not given)	-4%	-13%	9%	0%	20%	i
CNC(=S)N/N=C/c1ccc(C(C)C)cc1	0%	/	52%	-65%	/	i
Cc1cccn2cc(-c3ccc(Cl)cc3)nc12	?	?	/	-23%	5.6µM*	i
